TGFb SMAD3 inh = inhibitors of TGF-b signaling; AID 588855; actives 1.2% (n = 410,000); HepG2 CAGA-GFP TGF-b/SMAD3 reporter, GFP fluorescence, 18 h; TGF-beta stimulated, 500 pg/mL final; Potency, µM (top dose mostly 46.1 µM), for the others: at the highest dose activity, negative = inhibition, most hits filed as inhibitors; note: potency is the fitted concentration of half-maximal effect; % is set by controls: 0 for no effect and ±100 for the full control effect; nearly all actives have a fitted effect of over 65% in size
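First, reporter cells (HEPG2 CAGA-GFP) rested 2 h at 37 degrees C. Next, compounds were pinned in and TGF-beta added to 500 pg/mL final. After 18 h, GFP was imaged per cell and summed per well.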
HepG2 viability = kills HepG2 cells in TGF-b inhibitor counter-screen; HepG2 CAGA-GFP viability, ATP luminescence, 18 h; Potency, µM (series often up to 46.1 µM), for the others: top-dose activity change, negative = cytotoxicity, actives largely listed as cytotoxic; actives 0.76% (n = 410,000); AID 588856; note: potency is the fitted concentration of half-maximal effect
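HepG2 CAGA-GFP cells (1000/well, DMEM with 1% FBS) received compound, then TGF-beta at 500 pg/mL final, and were incubated 18 hours at 37 degrees C. Viability was read by CellTiter-Glo luminescence. Media-only wells were set as complete cell-killing and DMSO as no toxicity.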
IL1B secr inh = blocks inflammasome-driven IL-1 beta release. THP-1 LPS/ATP IL-1B secretion, AlphaLISA, 16 h; stronger effect = lower value. activity change, % at 57.5 µM. actives 4.7% (n = 360,000). AID 743279; in the data active = activity change below about -50%; inconclusive = mostly about -30% to -49%; note: % is set by controls: 0 for no effect and ±100 for the full control effect
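Secreted IL-1B measured by AlphaLISA bead assay after 16 h compound exposure of THP-1 cells; compounds (final up to 57.5 uM) added 1 h before LPS (250 ng/mL) and ATP (1.25 mM) stimulation; lower signal means less secretion.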
TDP1 inh = TDP1 (human) enzyme inhibition; Potency, µM (highest dose often 130 µM), for the others: top-dose activity change, negative = inhibition, usual class: inhibitors; AID 485290; recombinant TDP1, AlphaScreen DNA substrate cleavage; Q9NUW8; actives 0.28% (n = 350,000); note: potency is the fitted concentration of half-maximal effect; % is set by controls: 0 for no effect and ±100 for the full control effect; nearly all actives have a fitted effect of over 40% in size
Target sequence (Q9NUW8 whole entry, looked up): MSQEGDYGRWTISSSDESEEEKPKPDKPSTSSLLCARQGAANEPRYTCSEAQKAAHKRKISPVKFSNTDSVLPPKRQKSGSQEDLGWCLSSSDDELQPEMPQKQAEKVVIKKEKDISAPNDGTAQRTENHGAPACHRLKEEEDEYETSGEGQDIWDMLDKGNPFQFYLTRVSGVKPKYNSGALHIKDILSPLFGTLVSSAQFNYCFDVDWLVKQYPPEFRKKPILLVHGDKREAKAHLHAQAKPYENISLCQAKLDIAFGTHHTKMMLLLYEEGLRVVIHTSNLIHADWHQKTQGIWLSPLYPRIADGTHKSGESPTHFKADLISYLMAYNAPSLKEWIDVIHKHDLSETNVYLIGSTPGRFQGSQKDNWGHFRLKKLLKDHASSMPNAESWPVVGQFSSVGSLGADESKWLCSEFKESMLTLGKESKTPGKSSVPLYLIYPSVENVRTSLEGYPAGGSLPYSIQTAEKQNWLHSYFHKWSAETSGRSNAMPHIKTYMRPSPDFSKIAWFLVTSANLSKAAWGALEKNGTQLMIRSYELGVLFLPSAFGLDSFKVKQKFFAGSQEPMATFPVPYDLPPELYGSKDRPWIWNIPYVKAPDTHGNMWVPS
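Steps: enzyme plus compound, 15 min RT; add biotin/phosphotyrosine-FITC oligonucleotide (15 nM final), react 5 min; add donor/acceptor beads (10 ug/ml final), 10 min; read AlphaScreen. Tdp1 at 1 nM final.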
TDP1 cell noCPT = qHTS for Inhibitors of human tyrosyl-DNA phosphodiesterase 1 (TDP1): qHTS in cells in absence of CPT; DT40 Tdp1-/- hTDP1 cells, no CPT, ATP luminescence, 48 h; Potency, µM (titrated, usually from 46.2 µM), for inactives: at the highest dose activity change, negative = growth inhibition, actives largely listed as inhibitors; actives 15% (n = 420,000); note: potency is the fitted concentration of half-maximal effect; % is set by controls: 0 for no effect and ±100 for the full control effect; nearly all actives have a fitted effect of over 55% in size
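Cells were dispensed at 400 per well, compounds added by pin tool, plates incubated ≥48 hr at 37 °C, then CellTiter-Glo added for 30 min at room temperature before luminescence reading. Line: DT40 Tdp1-/- complemented with hTDP1; camptothecin omitted.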
DT40 TDP1 CPT = DT40-hTDP1 cell growth loss with CPT; chicken DT40 Tdp1-/-;hTDP1 cells + 20 nM CPT, ATP luminescence, 48 h; Potency, µM (top dose mostly 46.2 µM), for the others: top-dose activity change, negative = growth inhibition, actives largely listed as inhibitors; actives 12% (n = 420,000); AID 686979; note: potency is the fitted concentration of half-maximal effect; % is set by controls: 0 for no effect and ±100 for the full control effect; nearly all actives have a fitted effect of over 55% in size
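Chicken DT40 Tdp1-/- cells complemented with human TDP1, 400 cells/well, exposed to compounds plus 20 nM camptothecin for at least 48 h at 37 C; viability read as ATP content by CellTiter-Glo luminescence.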
Starred values were filed as active, the others as inactive; u = inconclusive; x = no result shown; ! = a repeat was not active; [ ] = remark or other dose. Only some compounds are listed: those with a hit (about 18% of all), similar ones and a draw of the others. Unless noted, calls come from the whole dose curve; as a rule, active = well fitted curve in the direction sought with a large enough effect; inconclusive = small, poorly fitted or top-dose-only effect, or another doubt; inactive = no such curve, though single readings can be large; an effect the other way counts as inactive or inconclusive.

SMILES	TGFb SMAD3 inh	HepG2 viability	IL1B secr inh	TDP1 inh	TDP1 cell noCPT	DT40 TDP1 CPT
CC(=O)N[C@@H](CC(=O)O)C(=O)N[C@@H](CCC(=O)O)C(=O)O	x	x	x	16µM*!	-6%	11%
Cc1csc2c(N3CCN(C(=O)NC(C)(C)C)CC3)ncnc12	u	-21%	22	3%	18µM*	15µM*
O=c1cc(N2CCC(Cc3ccccc3)CC2)[nH]c(=O)n1C1CCCCC1	-3%	-7%	24	-2%	16µM*	u
COc1ccc(Cl)cc1NS(=O)(=O)c1ccc(OC)c(OC)c1	-21%	-2%	25	-3%	-5%	-5%
CN1/C(=C\C(=O)c2cccnc2)Sc2ccccc21	-24%	-15%	-6	1%	u	u
Cc1cc(=O)n2c(C(=O)Nc3ccc(C)c(Cl)c3)c(C(=O)Nc3ccccc3)sc2n1	u	-15%	x	-2%	u	u
CCCOc1cccc(C(=O)Nc2cc(-c3nc4ccccc4[nH]3)ccc2C)c1	u	-29%	x	-6%[12.3 µM]	16µM*	16µM*
O=C(NCc1ccc(Cl)cc1)C1CCN(C(=O)c2ccc(Cl)cc2)CC1	-9%	-43%	-13	-5%	u	u
COc1ccc2cc(CCOC3CCCCO3)ncc2c1 (stereo not given)	-2%	-2%	1	1%	u	-26%
COc1ccc(-n2nc(C#N)c(Cl)cc2=O)cc1	16µM*	18µM*	-106*	3%	4.6µM*	3.3µM*
Cc1c(N=C2NC(=O)/C(=C/c3ccc(O)cc3)S2)c(=O)n(-c2ccccc2)n1C	0%	10µM*	-18	3%	u	-18%
CCCCn1c(=NC(=O)c2ccc3c(c2)OCO3)c(C#N)cc2c(=O)n3cccc(C)c3nc21	2%	0%	0	-3%	9.2µM*	7.3µM*
Cc1ccc(C(=O)c2cn(Cc3ccccc3)c3nc(C)ccc3c2=O)cc1	u	-38%	x	6%	u	u
COc1ccc(NC(=O)c2cc([N+](=O)[O-])ccc2O)cc1	11µM*	10µM*	3	5%	5.8µM*	8.2µM*
Cc1ccc(NC(=S)N/N=C/c2c(C)[nH]c3ccccc23)cc1	u	-11%	-1	11%	29µM*	u
C=CC[C@H](CC(=O)N(CCO)Cc1ccccc1)C(=O)NCCOC(=O)[C@@H](CC=C)CC(=O)OC(C)(C)C	-22%	-33%	-2	0%	u	23µM*
O=C(CCNS(=O)(=O)c1ccc(OC(F)(F)F)cc1)Nc1cccc(S(=O)(=O)N2CCCC2)c1	u	-1%	-5	x	u	18µM*
CCOC(=O)c1cnc(Nc2nc3ccccc3o2)nc1CSC(=S)N(CC)CC	u	-21%	-4	5%	0.15µM*	0.15µM*
COc1ccc(NC(=O)C(=O)NCC(c2ccco2)N2CCc3ccccc3C2)cc1OC (stereo not given)	2.5µM*	-23%	-3	x	u	u
CCCCN1CC[C@H]2C=CC[C@@H](C(=O)Nc3ccc(Cl)c(C(F)(F)F)c3)[C@H]2C1=O	-11%	-41%	-22	x	10µM*	u
O=C(CSC1=NCCS1)c1ccc(Cl)cc1	-17%	-3%	-26	5%	u	u
C#CCN(CC=C)C(=O)c1ccc2nc(C3CCCCC3)oc2c1	3%	-9%	7	x	u	-1%

Screens as filed in PubChem.
